# GLD-1 TGE inh = GLD-1/TGE RNA complex disruptors, primary screen, biochemical, fluorescence polarization; Female germline-specific tumor suppressor gld-1 (Caenorhabditis elegans), Q17339; purified GLD-1 + fluorescein TGE RNA; inhibition, % at 5.96 µM; hit rate 0.44% among 320,000;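 active = percent inhibition above a per-plate cutoff, the plate mean of test compounds plus 3 SD, cut at about 30% in these data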;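 note: 0% = DMSO wells with GLD-1 and probe and 100% = wells lacking GLD-1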
# Target sequence (Q17339 whole entry, looked up): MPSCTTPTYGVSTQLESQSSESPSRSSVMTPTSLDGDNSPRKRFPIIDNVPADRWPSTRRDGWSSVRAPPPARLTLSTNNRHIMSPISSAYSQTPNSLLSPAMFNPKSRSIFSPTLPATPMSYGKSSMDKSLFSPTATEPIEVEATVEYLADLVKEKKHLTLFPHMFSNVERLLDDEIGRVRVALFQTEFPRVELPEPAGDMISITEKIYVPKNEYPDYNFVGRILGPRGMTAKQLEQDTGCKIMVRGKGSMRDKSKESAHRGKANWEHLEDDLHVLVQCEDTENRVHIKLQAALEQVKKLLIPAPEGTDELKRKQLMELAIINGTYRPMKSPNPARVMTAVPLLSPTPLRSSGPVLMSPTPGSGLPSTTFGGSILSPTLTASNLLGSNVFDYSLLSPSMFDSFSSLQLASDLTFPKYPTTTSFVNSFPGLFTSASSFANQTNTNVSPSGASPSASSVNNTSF
# MCL1 BIM primary = inhibitors of MCL1 binding to BIM-BH3, primary screen, biochemical, fluorescence polarization. Induced myeloid leukemia cell differentiation protein Mcl-1 (Homo sapiens), Q07820. hit rate 0.68% among 320,000. inhibition, % at 10.9 µM. AID 2057, 2009. GST-MCL1 / FITC-Bim-BH3 fluorescence polarization;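 active = inhibition above the mean inhibition of all tested compounds plus 3 SD, set per campaign, cut at about 40% in these data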;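 note: 0% = DMSO wells and 100% = unlabeled Bim-BH3 peptide control; higher means more loss of mP so more displacement of Bim peptide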
# Mcl1-Noxa inh = Mcl-1/Noxa binding inhibitors, primary screen, biochemical, TR-FRET, 1536-well; hit rate 1.5% among 220,000; AID 1022, 2008; TR-FRET Mcl-1/Noxa peptide binding, 2 h; inhibition, % at 21.7 µM; Induced myeloid leukemia cell differentiation protein Mcl-1 (Homo sapiens), Q07820;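 active = compounds that cut the protein-peptide binding signal by more than 50% relative to plate controls in a single-dose test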;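 note: His-tagged Mcl-1 with rhodamine Noxa BH3 peptide and terbium anti-His antibody; 0% = Mcl-1 plus Noxa peptide wells and 100% = peptide-only wells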
# BCLXL inh = inhibitors of human Bcl-xL, primary screen, biochemical, fluorescence polarization, HTS | AID 2129, 2009 | hit rate 0.7% among 320,000 | Bcl-2-like protein 1 (Homo sapiens), Q07817 | inhibition, % at 10.9 µM | GST-Bcl-xL / FITC-Bim BH3 peptide fluorescence polarization;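 active = inhibition above the mean of all tested compounds plus 3 SD, cutoff set per campaign, cut at about 30% in these data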;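 note: 0% = DMSO wells and 100% = unlabeled Bim-BH3 peptide competitor; inhibitors lower millipolarization by displacing the labeled peptide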
# Mcl1 Bid PPI = Mcl-1/Bid binding inhibitors, primary screen, biochemical, TR-FRET, 1536-well. Induced myeloid leukemia cell differentiation protein Mcl-1 (Homo sapiens), Q07820. TR-FRET Mcl-1/Bid-Dy647 peptide binding. inhibition, % at 21.7 µM. hit rate 0.97% among 220,000. AID 1021, 2008;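 active = compounds that cut the binding signal by more than half at the single screening dose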;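 note: His-tagged Mcl-1 with europium anti-His antibody binding Bid BH3 peptide; 0% = Mcl-1 plus peptide wells and 100% = peptide-only wells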
# Bim-Mcl-1 = inhibitors of Bim peptide binding to Mcl-1, primary screen, biochemical, bead-based flow cytometry, multiplex; hit rate 0.1% among 190,000; Bim peptide-Mcl-1 binding; Induced myeloid leukemia cell differentiation protein Mcl-1 (Homo sapiens), Q07820; inhibition, % at 10 µM; in the data active = inhibition above about 40%;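 note: 0% = no compound tracer wells and 100% = peptide blocker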
# An asterisk follows results filed as active; nt = no result shown. Most compounds without a hit are left out; they make up all but 2.3% or so of the library.
SMILES,GLD-1 TGE inh,MCL1 BIM primary,Mcl1-Noxa inh,BCLXL inh,Mcl1 Bid PPI,Bim-Mcl-1
Oc1[nH]c(=S)sc1/C=C1\C(c2ccccc2)=Nc2ccccc21,-121,-73,81*,-41,-3,-6
Cc1c2cnn(CC(=O)Nc3c(F)c(F)cc(F)c3F)c(=O)c2c(C)n1Cc1ccccc1F,3,41*,49,35*,-57,-6
O=C(N/N=C(\CC(=O)c1cccs1)C(F)(F)F)c1ccncc1,2,3,40,0,66*,nt
O=S(=O)(NCc1ccccn1)c1ccc(Cl)s1,2,13,0,4,-17,-1
CC(O)CNC(=O)C1CCN(Cc2ccc(OCc3ccccc3)cc2)CC1 (stereo not drawn),9,0,31,3,63*,-6
COc1ccc(C2C3=C(CCCC3=O)N(CC(=O)O)C3=C2C(=O)CCC3)cc1Cl,-1,30,nt,15,nt,nt
C[C@H]1CN([C@@H](C)CO)C(=O)c2cc(NC(=O)NC3CCCCC3)ccc2O[C@H]1CN(C)C(=O)Nc1ccc(C(F)(F)F)cc1,2,nt,nt,nt,nt,nt
COC(=O)Sc1nc(N2CCOCC2)c2c(c1C#N)CC(C)(C)OC2,0,3,14,7,-10,-12
Cc1cccc(NC(=O)CSc2nnc(CSc3nc(C)cc(C)n3)o2)c1,2,9,5,31*,1,0
O=C1NC(=S)N/C1=C/c1cccn1-c1ccc([N+](=O)[O-])cc1,6,14,80*,9,-42,-4
COc1ccccc1N1CCN(/N=C/c2cccc(O)c2)CC1,-15,6,3,1,-50,-1
CCOc1ccccc1NC(=O)CN(C)S(=O)(=O)c1cccc2nsnc12,-1,6,8,5,88*,3
CC(=O)c1ccc(OCCCCOc2ccc(C(C)=O)cc2)cc1,3,2,nt,1,nt,nt
Cc1csc(NC(=O)C2CCN(S(=O)(=O)c3cccs3)CC2)n1,6,-3,-9,-7,84*,1
CC(=O)c1cccc(NC(=O)Nc2cccs2)c1,8,5,3,5,-21,-5
CCCCOc1ccc(C(=O)NCC(=O)N2CCN(C(=O)c3ccco3)CC2)cc1,-4,-3,nt,3,nt,nt
COc1cc(OC)cc(C(=O)N2CCC(N3CCN(c4ccccc4OC)CC3)CC2)c1,3,-1,14,2,57*,-4
Cc1ccc2c(c1)N(C(=O)CCC(=O)NCCCN1CC(C)CC(C)C1)CCO2 (stereo not drawn),0,3,nt,5,nt,nt
COc1ccc(C(=O)NC2CC2)cc1OC1CCN(C(C)CSC)CC1 (stereo not drawn),15,27,nt,31*,nt,nt
Oc1ccc(Br)cc1-c1cc(-c2ccc(Cl)cc2)n[nH]1,-14,9,82*,2,10,-2
COc1ccccc1C(=O)N1CCN(c2ccccn2)CC1,2,2,3,4,-6,-2
CC1CCN(CCCCOc2ccccc2[N+](=O)[O-])CC1,10,6,-1,5,53*,1
CC1(C(=O)N(CC(=O)NC2CCCC2)Cc2ccco2)CC(=O)N=C2C=CC=CN21 (stereo not drawn),5,16,-6,5,-22,41*
COc1ccc(NC(=O)c2cc(SC)ccc2Cl)cc1,0,-1,-1,6,-60,-5
Cc1cc(NS(=O)(=O)c2ccc(NC(=O)/C=C/c3cccc(Cl)c3)cc2)no1,-3,8,nt,9,nt,nt
SMILES,GLD-1 TGE inh,MCL1 BIM primary,Mcl1-Noxa inh,BCLXL inh,Mcl1 Bid PPI,Bim-Mcl-1
COc1cc2c(C)nc3c(c(C)nn3-c3ccccc3)c2cc1OC,0,-3,0,1,-7,0
CC1(C)Cc2c(sc(N)c2C#N)C(C)(C)N1,-11,0,3,6,-68,-6
COc1ccc(C(=O)N/N=C/c2ccc(OC(=O)c3cccc4ccccc34)c([N+](=O)[O-])c2)cc1,4,13,51*,1,10,-8
CCOC(=O)C1C(c2ccccc2)C(C(=O)OCC)C1c1ccccc1 (stereo not drawn),3,1,-8,5,-10,-2
S=C(NC1CCCCC1)N1CCn2cccc2C1c1cccnc1 (stereo not drawn),-5,-3,63*,-3,-28,-1
Cc1ccc2[nH]cc(C(=O)CN3CCOCC3)c2c1,0,-4,21,3,-4,3
CC(=O)c1c(O)c2ccccc2n(C)c1=O,-7,-2,51*,4,-21,0
CCOc1cccc(OCCCCn2ccnc2)c1,8,7,36,9,58*,-2
CN1CCc2c(sc3c2C(=O)NC(c2cccs2)N3)C1 (stereo not drawn),-31,33,11,32*,-18,0
CC(NC(=O)CN1C(=O)NC2(CCc3ccccc32)C1=O)c1ccc2c(c1)OCCO2 (stereo not drawn),2,-5,nt,-4,nt,nt
O=[N+]([O-])c1ccc2[nH]nc(-c3ccccc3)c2c1,2,-1,23,1,0,44*
CCN(CC)CCCNC(=S)N(Cc1cccs1)Cc1cc2cc3c(cc2[nH]c1=O)OCCO3,-2,5,59*,3,-30,39
COc1cccc(NC(=S)N(Cc2ccc(Cl)cc2)Cc2ccc(C(=O)O)cc2)c1,2,8,11,5,0,-4
CCOC(=O)c1cc(-c2ccco2)nc2c1c(C)nn2-c1ccccc1,-1,9,56*,10,14,5
CCOC(=O)C1=C(C)N(c2ccccc2)C(=O)/C1=C\c1ccc(O)c(OC)c1,16,12,32,21,-76,nt
COc1cc(/C=C2\C(=O)N(c3ccc(NC(C)=O)cc3)N=C2c2ccccc2)ccc1O,-7,5,58*,7,-16,-1
COc1ccc(NC(=O)CS(=O)(=O)c2ccccc2Cl)cc1,-11,-7,nt,-8,nt,nt
CCc1ccccc1NC(=S)N(CCN1CCOCC1)Cc1ccccc1F,9,-4,5,-1,-7,0
CC(C)c1cc[n+](-c2nc([O-])sc2C=O)cc1,12,45*,1,42*,-17,0
CC(=O)SC(C[N+](=O)[O-])c1cn(C(C)=O)c2ccccc12 (stereo not drawn),2,16,59*,7,15,-6
Cc1ccc(S(=O)(=O)Nc2cc3c4c(c2)CCC(=O)N4CCC3)cc1,-2,-1,nt,3,nt,nt
CCOC(=O)C1=C(O)/C(=C\c2cc(C)n(-c3ccccc3F)c2C)N=C1C,29,37,-4,48*,-21,-2
O=C(CSc1nc2ccc(Cl)cc2[nH]1)N1CCN(C(=O)c2ccco2)CC1,-3,2,57*,2,-9,21
CCN(CC)P(=O)(c1ccccc1)c1c(C)nc2ccccn12 (stereo not drawn),4,4,nt,6,nt,nt
CCN(CC)c1nc(NN)nc(Nc2ccc(C)c(Cl)c2)n1,4,4,nt,3,nt,nt

# Source: PubChem BioAssay (several laboratories)
